Experimental findings from PubChem BioAssay (NCATS) are described below.

Experiment [1] concerns the target Cellular tumor antigen p53 (Homo sapiens) (UniProt P04637). As to the kind of experiment: Primary qHTS for small molecule compounds that upregulate eGFP-tagged delta133p53alpha (in N-terminal) cells. (AID 2060322).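 For activation: cells pre-induced with doxycycline then dosed without doxycycline; series mostly up to about 56 µM; 0% = DMSO vehicle and 100% = reference activator.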 Note: nearly all actives have a fitted effect of over 75% in size. The following applies: NCI-H358 eGFP-delta133p53alpha fluorescence, 24 h; activation: stronger effect = higher value. The method in brief: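 NCI-H358 cells pre-induced 24 h with 10 ng/ml doxycycline for eGFP-delta133p53alpha, plated dox-free and exposed 24 h at 37C to titrated compounds. Fixed, Hoechst-stained; gated GFP peak intensity by laser scanning cytometry, normalized to DMSO (0%) and 57.5 uM 5-azacytidine (100%).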
A general note: In qHTS, concentration-response curves come from the screen itself.

The nature of experiment [2]: BET inhibitor-based combinations targeting novel dependencies in MECOM-rearranged (r) AML: MV-4-11 cell line (AID 2202233). Note: nearly all actives have a fitted effect of over 45% in size. The method in brief: (§1)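 Seeding density was 500 cells/well, and drug exposure lasted 48 hr under standard culture conditions. Read-out used CellTiter-Glo reagent with a 15 min room-temperature incubation before luminescence measurement; AUC and Z-AUC summarize the normalized responses.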

A short description of experiment [3]: BET inhibitor-based combinations targeting novel dependencies in MECOM-rearranged (r) AML: HNT-34 cell line (AID 2202234). Note: nearly all actives have a fitted effect of over 35% in size. The method, boiled down:
as §1

Experiment [4] can be described thus: BET inhibitor-based combinations targeting novel dependencies in MECOM-rearranged (r) AML: AML-191 cell line (AID 2202236; note: nearly all actives have a fitted effect of over 35% in size). The method in brief: (§2)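 Readout: CellTiter-Glo luminescence. Exposure: 48 h, 11 concentrations, 500 cells/well. Metric: AUC and within-line Z-AUC after DMSO/empty-well normalization.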
Experiment [5] in a line: BET inhibitor-based combinations targeting novel dependencies in MECOM-rearranged (r) AML: OCI-AML3 cell line (AID 2202232). Note: nearly all actives have a fitted effect of over 35% in size. Conditions: Potency: OCI-AML3 viability. The method, boiled down:
as §2

The nature of experiment [6]: BET inhibitor-based combinations targeting novel dependencies in MECOM-rearranged (r) AML: UCSD-AML1 cell line (AID 2202235). Note: nearly all actives have a fitted effect of over 40% in size. The method, boiled down:
as §1

The nature of experiment [7]: BET inhibitor-based combinations targeting novel dependencies in MECOM-rearranged (r) AML: AML-194 cell line (AID 2202237; note: nearly all actives have a fitted effect of over 40% in size). The method in brief: as §2
Experiment [8] addresses Cellular tumor antigen p53 (Homo sapiens) (UniProt P04637). The experiment in a line: Primary qHTS for small molecule compounds that upregulate eGFP-tagged delta133p53alpha (in C-terminal) cells. (AID 2060324). The method in brief:
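Readout: filtered GFP peak intensity of gated cells (laser scanning cytometer), normalized plate-wise to intraplate controls, DMSO wells = 0% activity. Cells: NCI-H358 D133p53a-eGFP, dox 100 ng/ml 24 h beforehand, then compound 24 h, 37 °C.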

For experiment [9], the target named is Aldehyde dehydrogenase, mitochondrial (Homo sapiens) (UniProt P05091). The experiment in a line: qHTS for Inhibitors of the Aldehyde Dehydrogenase Family (ALDH2) Validation screens (AID 2061302; active = well fitted inhibition curve with a large enough effect; title and protocol of this record describe different tests).

Values joined by “and” are separate entries in the source; they are usually repeats but may differ in a detail not shown here. Equal values may be shown once. Results filed as inconclusive are left out. Unmarked numbers belong to inactive results. Active and inactive are the calls of the source. Unless noted, calls come from the whole dose curve; as a rule, active = well fitted curve in the direction sought with a large enough effect; inconclusive = small, poorly fitted or top-dose-only effect, or another doubt; inactive = no such curve, though single readings can be large; an effect the other way counts as inactive or inconclusive.
Potency is the fitted concentration of half-maximal effect.

Cellular tumor antigen p53 (Homo sapiens), sequence (P04637 whole entry, looked up): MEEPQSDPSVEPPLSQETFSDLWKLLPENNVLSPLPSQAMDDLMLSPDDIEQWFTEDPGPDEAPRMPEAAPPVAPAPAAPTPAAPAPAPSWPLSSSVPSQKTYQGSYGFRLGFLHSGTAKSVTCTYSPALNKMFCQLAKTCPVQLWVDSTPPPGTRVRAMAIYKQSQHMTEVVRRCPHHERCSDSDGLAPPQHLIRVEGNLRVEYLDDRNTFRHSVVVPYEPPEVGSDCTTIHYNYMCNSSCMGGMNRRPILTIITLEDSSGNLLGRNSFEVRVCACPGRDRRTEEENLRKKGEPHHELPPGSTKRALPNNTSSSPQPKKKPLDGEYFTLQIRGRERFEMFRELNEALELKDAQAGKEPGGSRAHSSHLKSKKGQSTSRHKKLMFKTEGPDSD

On to `C#Cc1cccc(Nc2ncnc3cc(OCCOC)c(OCCO)cc23)c1`, for which the activation in experiment [1] was 34%. The figures for the Potency in experiment [2], in experiment [3] and in [4] were 2.63 µM (active), 2.63 µM (active) and 16.6 µM (active), respectively.
With `O=c1c(O)c(-c2ccc(O)c(O)c2)oc2cc(O)ccc12`, in [1], the activation is -6.9%. Moreover, in experiment [2], the Potency is 2.63 µM (active).
Turning to `C[C@]12CCC(=O)C=C1[C@@H]1C[C@@H]1[C@H]1[C@@H]3[C@@H]4C[C@@H]4[C@@]4(CCC(=O)O4)[C@@]3(C)CC[C@@H]12`, the activation in [1] was -15.3%. Also, the Potency in experiment [5] is 8.33 µM (active). Further, the Potency result in experiment [6] and in experiment [7] was “inactive” in each case.
Regarding `C[N+](C)([O-])CCNc1ccc(NCC[N+](C)(C)[O-])c2c1C(=O)c1c(O)ccc(O)c1C2=O`, in experiment [1], the activation was 9.32%. Moreover, the Potency in [2] is 0.468 µM (active); in [6], 9.34 µM (active).
`O=C(Cc1cccc(OC(F)(F)F)c1)Nc1ccc(CCCCc2nnc(NC(=O)Cc3ccccn3)s2)nn1`: the activation in experiment [1] was 7.71%. Besides, the Potency entry in experiment [5] was “inactive”. For the same compound, the figures for the Potency in [6] and in [4] were 0.0209 µM (active) and 0.118 µM (active), respectively.
In the case of `O=c1c(-n2ccnn2)c[nH]n1-c1cc(N2CCOCC2)ncn1`, the activation in experiment [1] is 44.9%. Moreover, the Potency in experiment [2] is 20.9 µM (active).
Consider `NC(=O)[C@@H](CCC(F)(F)F)N(Cc1ccc(-c2ncon2)cc1F)S(=O)(=O)c1ccc(Cl)cc1`, for which the activation in experiment [1] was 12.6%. For the same compound, the Potency entry in [5], in experiment [6] and in experiment [7] was “inactive” in each case.
For `O=C(O)c1c(Cl)c(Cl)c(Cl)c(Cl)c1-c1c2cc(I)c(=O)c(I)c-2oc2c(I)c(O)c(I)cc12`, in experiment [1], the activation is -18.2%. For the same compound, the Potency result in [2] was “inactive”. In addition, the Potency in experiment [6] is 5.9 µM (active).
On to `C1CCC(C(CC2CCCCN2)C2CCCCC2)CC1` (centres undefined), for which the activation in experiment [1] was 21.8%. For the same compound, the Potency in experiment [5] is 6.61 µM (active); in experiment [3], 7.42 µM (active); in experiment [4] it was 9.34 µM (active); in experiment [7] it was 7.42 µM (active).
On to `Cc1cc(Nc2ncc3c(n2)N(C)C(=O)N(c2cc(NC(=O)c4cccc(C(F)(F)F)c4)ccc2C)C3)n(C)n1`, for which the Potency in experiment [1] was 0.432 µM (active); in experiment [2], 0.0372 µM (active); in [3], 0.0263 µM (active); in [6], 0.417 µM (active); in [4], 0.235 µM (active).
Regarding `CN1CCC(=C2c3ccccc3CCc3sccc32)CC1`, the activation in [1] was -15.1% and 66.1%. Moreover, in experiment [2], the Potency is 33.2 µM (active).
As for `Nc1nc(=O)n([C@H]2C[C@H](O)[C@@H](CO)O2)cc1F`, the activation in experiment [1] was -4.59%. For the same compound, the Potency in experiment [5] is 0.132 µM (active); in experiment [4], 0.186 µM (active); in [7], 0.742 µM (active).
On to `C#CCC(Cc1cnc2nc(N)nc(N)c2n1)c1ccc(C(=O)N[C@@H](CCC(=O)O)C(=O)O)cc1` (some centres undefined), for which, in experiment [1], the activation was -21.3%. For the same compound, the Potency in experiment [2] is 0.0053 µM (active).
On to `CCCCc1oc2ccccc2c1C(=O)c1cc(I)c(OCCN(CC)CC)c(I)c1`, for which the activation in experiment [1] is -16.4% and -32.6%. For the same compound, the figures for the Potency in [2], in experiment [6] and in [4] were 18.6 µM (active), 23.5 µM (active) and 20.9 µM (active), respectively.
Take `O=c1[nH]c(=O)n([C@H]2C[C@H](O)[C@@H](CO)O2)cc1I`: the activation in experiment [1] is -6.69%. Besides, the Potency in [2] was 18.6 µM (active); in experiment [6], 20.9 µM (active).
With `Cc1ccc(NC(=O)c2ccc(CN3CCN(C)CC3)cc2)cc1Nc1nccc(-c2cccnc2)n1`, the activation in experiment [1] was -19.4% and -18.4% and -2.86%. Also, the Potency entry in [6] is “inactive”.
For `O=C(NCCCNc1nc(Nc2cccc(NC(=O)N3CCCC3)c2)ncc1I)c1cccs1`, in [1], the activation was 9.72%. Moreover, the figures for the Potency in [2] and in [6] were 0.662 µM (active) and 5.25 µM (active), respectively.
`O=[N+]([O-])c1ccc2c(c1)S(=O)(=O)C=C2`: in [8], the Potency was 30.1 µM (active).
With `Cc1cc2c(F)c(Oc3ncnn4cc(OC[C@@H](C)O)c(C)c34)ccc2[nH]1`, the activation in [1] is -34.1%. For the same compound, in experiment [6], the Potency entry was “inactive”.
Regarding `Clc1ccc(COC(Cn2ccnc2)c2ccc(Cl)cc2Cl)c(Cl)c1` (centres undefined), the activation in experiment [1] was -18.8%. Moreover, the Potency in experiment [3] was 16.6 µM (active); in experiment [7], 26.3 µM (active). Moreover, in experiment [6], the Potency entry is “inactive”.
As for `N=c1c[n+](N2CCOCC2)[n-]o1`, the Potency result in experiment [8] and in experiment [9] was “inactive” in each case.
For the compound `COc1ccc(CC2SC(=O)NC2=O)cc1C(=O)NCc1ccc(C(F)(F)F)cc1` (centres undefined), the activation in experiment [1] is -5.55%. In addition, the Potency result in experiment [4] and in experiment [7] was “inactive” each time.
On to `S=C(S)N1CCCC1`, for which the Potency in [8] was 15.1 µM (active); in experiment [9] it was 3.16 µM (active).
As for `O=C1CCc2ccc(OCCCCN3CCN(c4cccc(Cl)c4Cl)CC3)cc2N1`, in [1], the activation is -4.19%. Moreover, the Potency was 23.5 µM (active) in [6], 23.5 µM (active) in [4] and 26.3 µM (active) in experiment [7].
Turning to `Cc1cccc(CN2CCN(C(c3ccccc3)c3ccc(Cl)cc3)CC2)c1` (centres undefined), the activation in experiment [1] was 5.02% and 0.39%. Further, the Potency in [2] is 20.9 µM (active). Further, the Potency result in [4] and in experiment [7] was “inactive” each time.
`S=P(N1CC1)(N1CC1)N1CC1`: the activation in experiment [1] is 31.6%. For the same compound, the Potency in [2] was 20.9 µM (active); in experiment [4], 26.3 µM (active). Moreover, the Potency result in experiment [6] was “inactive”.
`Nc1nc(N)c2nc(-c3cccc(O)c3)c(-c3cccc(O)c3)nc2n1`: the figures for the Potency in experiment [1] and in experiment [4] were 24.3 µM (active) and 18.6 µM (active), respectively. Further, the Potency entry in experiment [3], in experiment [6] and in [7] was “inactive” in each case.
As to `Cn1cncc1[C@@](N)(c1ccc(Cl)cc1)c1ccc2c(c1)c(-c1cccc(Cl)c1)cc(=O)n2C`, in [1], the activation is 15.2%. Besides, in [3], the Potency is 0.0021 µM (active).
For the compound `COc1ccccc1CN[C@@H]1CCCN[C@@H]1c1ccccc1`, the Potency result in experiment [8] and in [9] was “inactive” in each case.
For `CN=c1nc(-c2ccccc2)n(-c2ccccc2)s1`, the Potency entry in experiment [8] is “inactive”.
`CC(C)(C)c1ccc(S(=O)(=O)/C=C/C#N)cc1`: the Potency in experiment [8] is 26.9 µM (active); in experiment [9], 1.26 µM (active) and 708 nM (active).
